Inconclusive results are not listed. Calls of active or inactive are those of the source. Unless noted, calls follow the shape of the dose curve; as a rule, active = well fitted curve in the direction sought with a large enough effect in the repeat runs; inconclusive = weak or mixed curves; inactive = no such curve, though single readings can be large; an effect the other way counts as inactive or inconclusive.
Columns and labels:
[1] = qHTS assay to identify small molecule agonists of the peroxisome proliferator-activated receptor delta (PPARd) signaling pathway - cell viability counter screen (AID 743211); also: nearly all actives have a fitted effect of over 55% in size
Procedure, shortened: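 PPARd-bla HEK293H cells (3000/well) were pre-incubated 5 h at 37 C, then exposed to compound for 17 h at 37 C. After 2 h with LiveBLAzer substrate, CellTiter-Glo was added to the same wells; luminescence read after 30 min at room temperature.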

[2] = biological target: Peroxisome proliferator-activated receptor delta (Homo sapiens) (UniProt Q03181); experiment: qHTS assay to identify small molecule agonists of the peroxisome proliferator-activated receptor delta (PPARd) signaling pathway (AID 743212; calls by dose curve)
Procedure, shortened: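 GeneBLAzer UAS-bla HEK293H cells carrying a PPARδ construct were exposed to compounds at 37 °C. Beta-lactamase activity was read by FRET fluorescence after 2 h at room temperature with LiveBLAzer B/G substrate.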

[3] = qHTS assay to identify small molecule antagonists of the peroxisome proliferator-activated receptor delta (PPARd) signaling pathway - cell viability counter screen (AID 743213); also: nearly all actives have a fitted effect of over 50% in size
Procedure, shortened: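 Same-well viability: cells pre-incubated 5 h, dosed with compound plus 300 nM L165041, kept 17 h at 37 C, FRET substrate 2 h RT, then CellTiter-Glo 30 min RT and luminescence.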

[4] = biological target: Peroxisome proliferator-activated receptor delta (Homo sapiens) (UniProt Q03181); experiment: qHTS assay to identify small molecule antagonists of the peroxisome proliferator-activated receptor delta (PPARd) signaling pathway (AID 743215; active = well fitted inhibition curve with a large enough effect in the signal ratio in the repeat runs, not every such curve was filed as active; the % refers to the signal ratio;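 also: cells stimulated with agonist L165041 at 300 nM final during compound exposure; series mostly up to about 62 µM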)
Procedure, shortened: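 HEK293H UAS-bla, PPARd; agonist L165041 300 nM final with cpd in DMSO; 37 C 17 h; FRET substrate, RT 2 h; fluorescence intensity.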

[5] = biological target: Bile acid receptor (Homo sapiens) (UniProt Q96RI1); experiment: qHTS assay to identify small molecule antagonists of the farnesoid-X-receptor (FXR) signaling pathway (AID 743217; active = well fitted inhibition curve with a large enough effect in the signal ratio in the repeat runs, not every such curve was filed as active; the % refers to the signal ratio)
Procedure, shortened: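 GeneBLAzer FXR-UAS-bla HEK 293T, CDCA-stimulated (50 uM final). Compound treatment 16 h, 37 °C. Detection: beta-lactamase cleavage of B/G FRET substrate, fluorescence.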

[6] = qHTS assay to identify small molecule agonists of the farnesoid-X-receptor (FXR) signaling pathway - cell viability counter screen (AID 743218); also: nearly all actives have a fitted effect of over 45% in size
Procedure, shortened: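 Parallel cytotoxicity test: compound-treated (16 h, 37 C) HEK 293T FXR-bla reporter cells were lysed with CellTiter-Glo and luminescence recorded.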

[7] = biological target: Bile acid receptor (Homo sapiens) (UniProt Q96RI1); experiment: qHTS assay to identify small molecule agonists of the farnesoid-X-receptor (FXR) signaling pathway (AID 743220; active = well fitted activation curve with a large enough effect in the signal ratio in the repeat runs, not every such curve was filed as active; the % refers to the signal ratio)
Procedure, shortened: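 Beta-lactamase reporter under UAS control in GeneBLAzer FXR HEK 293T cells (5000/well) measured with LiveBLAzer FRET substrate after 2 h at room temperature. Compound exposure lasted 16 h at 37C.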

[8] = qHTS assay to identify small molecule antagonists of the farnesoid-X-receptor (FXR) signaling pathway - cell viability counter screen (AID 743221; active = well fitted cell-killing curve with a large enough effect in the repeat runs, not every such curve was filed as active; also: nearly all actives have a fitted effect of over 50% in size)
Procedure, shortened: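 GeneBLAzer FXR-UAS-bla HEK 293T cells, compound plus chenodeoxycholic acid (50 uM final), 16 h at 37 C. CellTiter-Glo added to the same wells after the beta-lactamase read; luminescence read after 30 min at room temperature as viability.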

[9] = biological target: Vitamin D3 receptor (Homo sapiens) (UniProt P11473); experiment: qHTS assay to identify small molecule agonists of the vitamin D receptor (VDR) signaling pathway (AID 743222; calls by dose curve)
Procedure, shortened: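 In VDR-bla cells, compound-induced beta-lactamase expression is quantified by FRET substrate fluorescence. Treatment lasts 16 h at 37C; substrate develops 2 h at room temperature.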

[10] = biological target: Vitamin D3 receptor (Homo sapiens) (UniProt P11473); experiment: qHTS assay to identify small molecule antagonists of the vitamin D receptor (VDR) signaling pathway (AID 743223; active = well fitted inhibition curve with a large enough effect in the signal ratio in the repeat runs, not every such curve was filed as active; the % refers to the signal ratio)
Procedure, shortened: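 VDR-bla cells were treated with compound plus 3 nM final 1alpha,25-dihydroxyvitamin D3 for 16 h at 37C. Beta-lactamase reporter read by B/G FRET substrate fluorescence after 2 h at room temperature. qHTS format.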
% is scaled to controls: 0 for no effect and ±100 for the full control effect.

Peroxisome proliferator-activated receptor delta (Homo sapiens), sequence (Q03181 whole entry, looked up): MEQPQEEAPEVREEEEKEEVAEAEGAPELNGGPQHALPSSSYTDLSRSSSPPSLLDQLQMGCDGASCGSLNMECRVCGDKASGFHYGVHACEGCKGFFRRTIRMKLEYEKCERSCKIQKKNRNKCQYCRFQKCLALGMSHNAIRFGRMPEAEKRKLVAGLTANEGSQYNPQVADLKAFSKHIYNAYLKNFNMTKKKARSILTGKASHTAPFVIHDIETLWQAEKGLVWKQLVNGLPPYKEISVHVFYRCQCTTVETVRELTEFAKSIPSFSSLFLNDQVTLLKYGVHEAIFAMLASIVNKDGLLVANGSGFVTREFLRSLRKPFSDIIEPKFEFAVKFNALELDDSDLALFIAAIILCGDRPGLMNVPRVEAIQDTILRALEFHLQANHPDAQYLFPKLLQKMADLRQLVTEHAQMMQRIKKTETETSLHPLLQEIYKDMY
Bile acid receptor (Homo sapiens), sequence (Q96RI1 whole entry, looked up): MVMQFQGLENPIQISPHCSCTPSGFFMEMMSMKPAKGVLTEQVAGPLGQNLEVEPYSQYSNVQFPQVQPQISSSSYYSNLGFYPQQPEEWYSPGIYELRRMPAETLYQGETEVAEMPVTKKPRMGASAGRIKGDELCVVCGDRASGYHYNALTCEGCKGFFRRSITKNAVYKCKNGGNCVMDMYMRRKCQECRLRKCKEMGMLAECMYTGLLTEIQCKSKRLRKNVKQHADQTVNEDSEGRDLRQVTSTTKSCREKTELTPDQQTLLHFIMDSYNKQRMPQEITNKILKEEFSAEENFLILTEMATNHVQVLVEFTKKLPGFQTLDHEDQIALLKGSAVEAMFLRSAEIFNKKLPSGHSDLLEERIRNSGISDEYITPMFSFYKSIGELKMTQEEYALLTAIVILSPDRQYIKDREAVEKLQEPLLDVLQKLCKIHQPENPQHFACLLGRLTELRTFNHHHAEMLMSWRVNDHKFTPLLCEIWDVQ
Vitamin D3 receptor (Homo sapiens), sequence (P11473 whole entry, looked up): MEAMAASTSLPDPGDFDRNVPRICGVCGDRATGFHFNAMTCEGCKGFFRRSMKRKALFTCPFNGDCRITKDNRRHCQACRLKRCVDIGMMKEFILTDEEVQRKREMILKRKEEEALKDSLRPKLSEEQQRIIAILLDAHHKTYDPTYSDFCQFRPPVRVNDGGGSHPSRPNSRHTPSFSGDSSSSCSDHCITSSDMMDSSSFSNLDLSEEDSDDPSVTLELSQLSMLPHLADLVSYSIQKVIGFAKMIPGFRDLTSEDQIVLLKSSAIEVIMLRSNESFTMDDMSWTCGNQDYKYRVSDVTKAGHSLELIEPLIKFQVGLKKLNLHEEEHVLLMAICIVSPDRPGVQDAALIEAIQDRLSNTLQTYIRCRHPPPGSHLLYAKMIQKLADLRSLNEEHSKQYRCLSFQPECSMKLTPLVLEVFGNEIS

CC(C)(C)NCCNC(C)(C)C
inactive: Potency [1] | outcome [2] | Potency [3] | Potency [4] | outcome [5] | Potency [6] | outcome [7] | Potency [8] | outcome [9]

COC(C)(C)CCCC(C)CC=O (stereo not given)
inactive: Potency [1] | outcome [2] | Potency [3] | Potency [4] | outcome [5] | Potency [6] | outcome [7] | outcome [10]

NC(=O)c1cn(Cc2c(F)cccc2F)nn1
inactive: Potency [1] | outcome [2] | Potency [3] | Potency [4] | outcome [5] | Potency [6] | outcome [7] | Potency [8] | outcome [9] | outcome [10]

CC[N+](C)(C)c1cccc(O)c1
inactive: Potency [1] | outcome [2] | Potency [3] | Potency [4] | outcome [5] | Potency [6] | outcome [7] | Potency [8]

CC(=O)OCC(=O)[C@@]1(O)CCC2C3CCC4=CC(=O)CC[C@]4(C)C3[C@@H](O)C[C@@]21C (stereo not given in full)
inactive: Potency [1] | outcome [2] | Potency [3] | Potency [4] | outcome [5] | Potency [6] | outcome [7] | Potency [8] | outcome [10]

CCS(=O)(=O)c1ccc(OC)c(C(=O)OC)c1
inactive: Potency [1] | outcome [2] | Potency [3] | Potency [4] | outcome [5] | Potency [6] | outcome [7]

CCCCOCCOCCOCCCC
inactive: Potency [1] | outcome [2] | Potency [3] | Potency [4] | outcome [5] | Potency [6] | outcome [7] | Potency [8]

NCCCNCCSP(=O)(O)O
inactive: activity change, negative = cytotoxicity [1] 8.83% [at 13.2 µM] | activation [2] -0.031% [at 13.2 µM] | viability change, negative = cytotoxic [3] 1.09% [at 13.7 µM] | ratio activity, negative = inhibition [4] -0.162% [at 13.7 µM] | activity change, negative = inhibition [5] 5.47% [at 13.2 µM] | viability change, negative = cytotoxic [6] 7.81% [at 13.2 µM] | activation [7] 0.213% [at 13.2 µM] | activity change, negative = cytotoxicity [8] 2.46% [at 13.2 µM]

CC(NC(CCc1ccccc1)C(=O)O)C(=O)N1C(=O)N(C)CC1C(=O)O (stereo not given)
inactive: Potency [1] | outcome [2] | Potency [3] | Potency [4] | outcome [5] | outcome [7] | Potency [8] | outcome [9] | outcome [10]

COCCCOCCCOC
inactive: Potency [1] | outcome [2] | Potency [3] | Potency [4] | outcome [5] | Potency [6] | outcome [7] | Potency [8] | outcome [9] | outcome [10]

O=c1n(CCO)c(=O)n(CCO)c(=O)n1CCO
inactive: Potency [1] | outcome [2] | Potency [3] | Potency [4] | outcome [5] | Potency [6] | outcome [7] | Potency [8] | outcome [9] | outcome [10]

N=C(N)c1ccc2cc(OC(=O)c3ccc(N=C(N)N)cc3)ccc2c1
inactive: Potency [1] | outcome [2] | Potency [3] | Potency [4] | outcome [5] | Potency [6] | outcome [7] | outcome [9] | outcome [10]

CCn1nc(C(=O)O)c(=O)c2cc3c(cc21)OCO3
inactive: Potency [1] | outcome [2] | Potency [3] | Potency [4] | Potency [6]

CCO/C([O-])=N/c1c[n+](N2CCOCC2)no1
inactive: Potency [1] | outcome [2] | Potency [3] | Potency [4] | outcome [5] | Potency [6] | outcome [7] | Potency [8] | outcome [9] | outcome [10]

CCC(C)S (stereo not given)
inactive: activity change, negative = cytotoxicity [1] 2.23% [at 2.7 µM] | activation [2] -4.14% [at 2.7 µM] | viability change, negative = cytotoxic [3] 4.88% [at 2.83 µM] | ratio activity, negative = inhibition [4] 5.9% [at 2.83 µM] | activity change, negative = inhibition [5] 3.24% [at 2.69 µM] | viability change, negative = cytotoxic [6] 7.12% [at 2.7 µM] | activation [7] -0.872% [at 2.7 µM] | activity change, negative = cytotoxicity [8] 5.23% [at 2.69 µM] | activation [9] 12.2% [at 2.71 µM] | activity change, negative = inhibition [10] 0.31% [at 3.11 µM]

CC(C)(O)C#CC(C)(C)O
inactive: Potency [1] | outcome [2] | Potency [3] | Potency [4]

N[C@@H](C(=O)N[C@@H]1C(=O)N2C(C(=O)O)=C(Cl)CS[C@H]12)c1ccccc1
inactive: activity change, negative = cytotoxicity [1] 12.6% [at 13.2 µM] | activation [2] 0.732% [at 13.2 µM] | viability change, negative = cytotoxic [3] 10.2% [at 13.7 µM] | ratio activity, negative = inhibition [4] 0.0649% [at 13.7 µM] | activity change, negative = inhibition [5] -0.0054% [at 13.2 µM] | viability change, negative = cytotoxic [6] 3.28% [at 13.2 µM] | activation [7] 0.369% [at 13.2 µM] | activation [9] 4.64% [at 13.4 µM] | activity change, negative = inhibition [10] 2.28% [at 6.95 µM]

CC(C[N+](C)(C)C)OC(N)=O (stereo not given)
inactive: Potency [1] | outcome [2] | Potency [3] | Potency [4] | outcome [5] | Potency [6] | outcome [7] | Potency [8]

C=C[Si](OC(=C)C)(OC(=C)C)OC(=C)C
inactive: Potency [1] | outcome [2] | Potency [3] | Potency [4] | outcome [5] | Potency [6] | outcome [7] | Potency [8] | outcome [9] | outcome [10]

C=C(C)CS(=O)(=O)O
inactive: Potency [1] | outcome [2] | Potency [3] | Potency [4] | outcome [5] | Potency [6] | outcome [7]

CCOC(C)(C)C
inactive: Potency [1] | outcome [2] | Potency [3] | Potency [4] | outcome [5] | Potency [6] | outcome [7] | Potency [8] | outcome [9] | outcome [10]

NC(CSCC(=O)O)C(=O)O (stereo not given)
inactive: Potency [1] | outcome [2] | Potency [3] | Potency [4] | outcome [5] | outcome [7] | Potency [8] | outcome [9] | outcome [10]

CO[Si](CCCOCC1CO1)(OC)OC (stereo not given)
inactive: Potency [1] | outcome [2] | Potency [3] | Potency [4] | Potency [6] | outcome [7] | Potency [8] | outcome [9]

CCO[Si](CCC1CCC2OC2C1)(OCC)OCC (stereo not given)
inactive: Potency [1] | outcome [2] | Potency [3] | Potency [4] | outcome [5] | Potency [6] | outcome [7] | outcome [9] | outcome [10]

CCN(CC)CCNC(=O)c1cc(S(C)(=O)=O)ccc1OC
inactive: Potency [1] | outcome [2] | Potency [3] | Potency [4] | Potency [6] | Potency [8]

From PubChem BioAssay (Tox21)
